# Tg IFNy HTS = blocks Toxoplasma gondii growth in the presence of IFN-gamma; 69,000 tested, 3.8% active; activity change, negative = inhibition, % (test concentration not listed); Toxoplasma gondii growth in IFN-gamma-treated host cells; active compounds read low; in the data active = activity change below about -70%, passing the limit was not always enough;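 note: host cells are HeLa cells infected with Toxoplasma gondii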
# Active calls of the source: *; i = inactive; ! = repeats disagree. The full list was thinned out, with hits kept by preference.
SMILES,Tg IFNy HTS
CCn1ncnc1C(C)NC(=O)c1ccccc1-c1ncc[nH]1 (centres undefined),1.8
O=C1c2cccc3cccc(c23)C(=O)N1Cc1ccco1,-26.8
CC1=CC(C)C(COC(=O)NC2CCCCC2)(COC(=O)NC2CCCCC2)C(C)C1 (centres undefined),-100.8*
CS(=O)(=O)c1ccc(-c2nc(-c3ccc(F)cc3)c(-c3ccncc3)[nH]2)cc1,10.5
COc1cccc(C(=O)N2CCN(S(=O)(=O)NCc3ccccc3)CC2)c1,4.9
CCC(C)n1ncn(-c2ccc(N3CCN(c4ccc(OCC5COC(Cn6cncn6)(c6ccc(Cl)cc6Cl)O5)cc4)CC3)cc2)c1=O (centres undefined),-95.1*
Cc1c(NCc2cccnc2)cccc1C(=O)N1CCN(C)C(=O)C1C (centres undefined),5.1
CNC(=O)CN1CCO[C@H]2CN(C(=O)C(C)C)C[C@@H]21,-11.9
COc1ccccc1N(Cc1nc(-c2cccc(OC)c2OC)oc1C)S(=O)(=O)c1ccccc1,-52.8
COCC1CN(C(=O)c2ccc(C)o2)Cc2cnn(C)c21 (centres undefined),-8.0
C[C@@H]1CN([C@@H](C)CO)C(=O)CCCn2nncc2CO[C@H]1CN(C)C(=O)c1cc(-c2ccccc2)on1,92.8
COCCN1C(=O)CCC12CCN(C(=O)c1conc1C)CC2,-2.3
Cc1ccc(C(=O)Nc2ccc(-c3nc(Cn4nc(C)cc4C)c(C)o3)cc2)cc1,-54.8
Cc1ccc(-c2nccn2CCCO)c(Cl)c1Cl,16.2
O=C(Cn1ncc2c(N3CCN(c4ccccn4)CC3)ncnc21)Nc1cccc(Br)c1,-98.8*
COc1ccc(Cl)cc1NC(=O)N1CCC2(CC1)Nc1cc(C)ccc1-n1cccc12,404.7
Cc1cc(C)n(C(C)C(=O)NCCc2cn(C)c3ccc(Cl)cc23)n1 (centres undefined),11.1
CC(C)n1nnc(CC(=O)Nc2ccc(N3CCCCC3)c(C(F)(F)F)c2)n1,9.0
CN(C)CCNC(=O)Cn1ncc2c(N3CCN(c4ccccn4)CC3)ncnc21,-10.4
Cc1cccc(-c2ccc([C@@H]3[C@@H](CO)N4C(=O)CN(C(=O)c5ccc6c(c5)OCO6)C[C@H]34)cc2)c1,-43.3
Cc1ccc(C2c3[nH]c4ccccc4c3CCN2C(=O)c2ccc3c(c2)OCO3)cc1 (centres undefined),-62.0
COCC1c2nnn(CC3CC3)c2CCN1Cc1ccncc1 (centres undefined),-11.3
O=C(/C=C\n1cnc(-c2cc(C(F)(F)F)cc(C(F)(F)F)c2)n1)N1CC(F)(F)C1,-79.6*
Cc1ccsc1CNc1ccccc1C(=O)N1CC=CC1C(C)C (centres undefined),-4.6
CC(C)NC(=O)N1CCC2(CC1)c1ncc(-c3ccnn3C)n1CCN2C,-88.7*
SMILES,Tg IFNy HTS
Cc1cccc(S(=O)(=O)N2CC[C@@H]3[C@@H](CO)Nc4ccc(-c5ccccc5F)cc4[C@@H]32)c1,-48.1
Cn1c(=O)[nH]c(=O)c2c1nc(N1CCCCCC1)n2CC(O)COc1ccccc1 (centres undefined),18.3
Cc1ccc(/C(=C\CN2CCCC2)c2ccccn2)cc1,-0.5
COc1ccccc1-n1cc(C2CC(=O)Nc3[nH]ncc32)cn1 (centres undefined),-8.3
CC(C(=O)N1CCC(C(=O)c2nc3ccccc3s2)CC1)c1ccccc1 (centres undefined),39.7
Cc1nc(-c2cccc(F)c2)sc1CCNC(=O)C(C)C,260.1
CC(C)c1ccc(NC(=O)CSc2nccc(-c3csc(-c4ccccc4)n3)n2)cc1,-21.9
COc1ccc(NC(=O)c2ccc(-c3ccc(-c4noc(C)n4)cc3C)cc2)cc1OCCN(C)C,-76.9*!
COc1ccc(-c2nc3c(s2)CN(C(=O)Nc2cc(C)ccc2OC)CC3)cc1,-41.3
Cc1ccc(S(=O)(=O)N2CCC3(CCC(C(=O)Nc4cccnc4)O3)CC2)cc1F (centres undefined),-1.0
O=C(NCCc1c[nH]c2ccccc12)c1cccnc1,40.4
CN1C(=O)CCc2cc(NS(=O)(=O)c3ccc(Br)s3)ccc21,-97.1*
O=C(NCCc1c[nH]c2ccccc12)c1cc2occc2c(Nc2ccc(F)cc2)n1,-84.5*
O=C1N(Cc2ccccn2)C(=O)C2(CCN(Cc3ccc4c(c3)OCO4)CC2)N1CCc1ccccc1,1.2
COc1ccc(-c2nc(CCNC(=O)c3ccc(OC)cc3OC)cs2)cc1,42.2
C/C=C/C(=O)Nc1ccccc1-c1ccc(-c2ccn[nH]2)cc1,-93.3*
CSc1sc(NC(=O)Nc2cccc(C(F)(F)F)c2)cc1C#N,-2.4
Nc1nc(=O)n([C@H]2C[C@H](O)[C@@H](CO)O2)cc1F,-88.7*
CC(C)CN1CC[C@H]2[C@@H]1CCN2S(=O)(=O)c1cccs1,-4.4
CNC(=O)N1CCc2nc(C(=O)N3CCCCC3)sc2CC1,9.5
NC(=O)C1(N2CCCCC2)CCN(c2ncc(NC(=O)c3ccc(Cl)cc3)cc2C(=O)O)CC1,2.3
COc1ccc(-c2ccc(C3[C@@H]4CN(C(=O)c5ccc(F)cc5)C[C@H]3N4)cc2)cc1 (some centres undefined),30.1
CS(=O)(=O)N1CCOCC2(CN(C(=O)c3ccc[nH]3)CCO2)C1 (centres undefined),279.6
CCC(=O)NCc1ccccc1-c1ccc2c(c1)OCO2,7.0
Cc1nnc(SCCNC2CCC3(CCNCC3)CC2)s1,-22.9
SMILES,Tg IFNy HTS
Cc1cc(C(=O)NCCc2c[nH]c3ccccc23)c2c(=O)n(C)c(=O)n(C)c2n1,37.1
OCCN1CCN(CC/C=C2/c3ccccc3Sc3ccc(Cl)cc32)CC1,-74.0*
COc1ccc(S(=O)(=O)N(C)C[C@@H]2Oc3ccc(NC(=O)Nc4ccc(C(F)(F)F)cc4)cc3C(=O)N([C@H](C)CO)C[C@@H]2C)cc1,-37.4
CN1CCN(c2ccc(OC(F)(F)F)c(Nc3ncc4c(n3)-c3c(c(C(N)=O)nn3CCO)CC4)c2)CC1,-80.8*
Cc1ccc(C2(O)CCN(C(=O)[C@H]3[C@@H]4C=C[C@@]5(CN(C)C(=O)[C@@H]35)O4)CC2)nc1,1.3
CCN(CCN1CCCC1)Cc1cccnc1,-0.8
Cc1nc2nnc3ccc(C(=O)C4CC4)cc3c2n1C(C)C,i
O=C(NCCc1csc(-c2ccc(F)cc2)n1)c1cccc(Br)c1,-87.0*
Cc1oc(-c2ccccc2)nc1Cn1ccn2nc(-c3cccs3)cc2c1=O,35.3
O=C(CSc1nnc(CNc2ccc(F)cc2)o1)N1CCc2ccccc2C1,-81.0*
O=C(NCCc1csc(-c2ccc(F)cc2)n1)C(=O)Nc1ccc(F)cc1F,14.4
CC(C)Oc1ccc(NC(=O)c2nc3c(n2C(C)C)CCN(C(=O)C2CC2)C3)cc1,-26.4
COc1ccc(S(=O)(=O)Nc2ccc(-c3nc(-c4ccc(C)c(C)c4)co3)cc2)cc1,25.8
Cc1noc(-c2ccc(Cl)cc2)c1C(=O)Sc1cccc(Cl)c1Cl,-4.7
O=C(CC1CCc2ccccc21)N1Cc2cnn(CCO)c2C1 (centres undefined),67.9
O=C(O)c1nccnc1C(=O)NCc1csc2ccc(Cl)cc12,13.2

# Assay outcomes (PubChem)
